# T1: TERF1 58-268 TRF (domain begin residue: 58, domain end residue: 268), P54274
# T1 chain: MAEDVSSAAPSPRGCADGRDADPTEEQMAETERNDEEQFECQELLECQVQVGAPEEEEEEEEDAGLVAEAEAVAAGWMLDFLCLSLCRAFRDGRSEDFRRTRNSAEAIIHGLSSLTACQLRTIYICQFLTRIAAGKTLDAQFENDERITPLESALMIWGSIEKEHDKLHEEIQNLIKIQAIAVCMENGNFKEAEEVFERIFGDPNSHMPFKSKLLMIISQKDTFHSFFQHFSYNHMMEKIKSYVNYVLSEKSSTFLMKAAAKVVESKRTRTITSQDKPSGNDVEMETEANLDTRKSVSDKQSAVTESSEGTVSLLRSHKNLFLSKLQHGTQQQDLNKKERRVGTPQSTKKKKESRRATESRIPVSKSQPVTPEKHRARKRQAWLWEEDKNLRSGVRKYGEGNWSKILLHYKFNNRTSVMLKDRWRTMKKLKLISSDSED
# T2: TDRD1 261-449 TUDOR (domain begin residue: 261, domain end residue: 449), Q9BXT4
# T2 chain: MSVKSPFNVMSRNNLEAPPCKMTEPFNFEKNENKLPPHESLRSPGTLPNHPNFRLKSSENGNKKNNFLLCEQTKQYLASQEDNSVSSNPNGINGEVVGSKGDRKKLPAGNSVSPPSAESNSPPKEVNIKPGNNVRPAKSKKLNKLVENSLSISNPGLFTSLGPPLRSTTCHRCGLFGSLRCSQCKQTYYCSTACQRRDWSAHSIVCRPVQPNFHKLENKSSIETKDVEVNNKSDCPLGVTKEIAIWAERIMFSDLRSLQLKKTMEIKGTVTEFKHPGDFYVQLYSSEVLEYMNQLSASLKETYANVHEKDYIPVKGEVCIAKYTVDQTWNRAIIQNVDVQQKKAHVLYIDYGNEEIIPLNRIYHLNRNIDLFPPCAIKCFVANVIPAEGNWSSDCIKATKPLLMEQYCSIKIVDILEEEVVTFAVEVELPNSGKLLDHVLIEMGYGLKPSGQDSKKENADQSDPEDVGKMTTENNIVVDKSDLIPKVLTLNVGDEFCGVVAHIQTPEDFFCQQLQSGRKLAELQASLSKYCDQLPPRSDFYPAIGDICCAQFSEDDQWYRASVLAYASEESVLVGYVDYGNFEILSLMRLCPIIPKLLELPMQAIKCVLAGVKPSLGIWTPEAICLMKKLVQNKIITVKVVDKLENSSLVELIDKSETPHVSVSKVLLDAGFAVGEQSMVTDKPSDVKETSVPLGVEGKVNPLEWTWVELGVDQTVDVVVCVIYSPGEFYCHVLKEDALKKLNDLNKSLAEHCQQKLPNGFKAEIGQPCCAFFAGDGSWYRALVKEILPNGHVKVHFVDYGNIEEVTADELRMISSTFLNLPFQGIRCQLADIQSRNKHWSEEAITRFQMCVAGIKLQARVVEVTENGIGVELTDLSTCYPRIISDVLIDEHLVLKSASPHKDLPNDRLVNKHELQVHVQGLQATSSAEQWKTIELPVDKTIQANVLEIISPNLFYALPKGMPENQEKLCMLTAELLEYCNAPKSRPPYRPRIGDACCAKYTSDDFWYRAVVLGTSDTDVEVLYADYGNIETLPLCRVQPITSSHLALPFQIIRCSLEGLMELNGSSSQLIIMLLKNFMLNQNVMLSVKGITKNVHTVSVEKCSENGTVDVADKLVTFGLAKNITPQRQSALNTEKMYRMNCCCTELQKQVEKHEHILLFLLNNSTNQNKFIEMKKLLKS
# T3: TOM1L1 1-150 VHS (domain begin residue: 1, domain end residue: 150), O75674
# T3 chain: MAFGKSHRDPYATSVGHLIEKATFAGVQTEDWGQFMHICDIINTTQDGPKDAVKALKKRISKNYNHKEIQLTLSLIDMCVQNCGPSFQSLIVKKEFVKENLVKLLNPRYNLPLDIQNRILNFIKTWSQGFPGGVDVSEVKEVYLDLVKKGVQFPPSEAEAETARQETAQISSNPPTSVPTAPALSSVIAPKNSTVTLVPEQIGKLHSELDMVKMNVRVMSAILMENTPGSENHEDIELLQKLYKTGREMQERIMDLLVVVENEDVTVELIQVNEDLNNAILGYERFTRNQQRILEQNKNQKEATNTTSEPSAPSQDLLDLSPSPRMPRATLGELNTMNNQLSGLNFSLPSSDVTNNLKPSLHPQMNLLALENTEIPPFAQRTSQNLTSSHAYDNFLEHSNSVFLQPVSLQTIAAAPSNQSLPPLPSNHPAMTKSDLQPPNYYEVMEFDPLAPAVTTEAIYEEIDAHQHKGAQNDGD
# T4: TDRKH 290-430 TUDOR+SNase (domain begin residue: 290, domain end residue: 430), Q9Y2W6
# T4 chain: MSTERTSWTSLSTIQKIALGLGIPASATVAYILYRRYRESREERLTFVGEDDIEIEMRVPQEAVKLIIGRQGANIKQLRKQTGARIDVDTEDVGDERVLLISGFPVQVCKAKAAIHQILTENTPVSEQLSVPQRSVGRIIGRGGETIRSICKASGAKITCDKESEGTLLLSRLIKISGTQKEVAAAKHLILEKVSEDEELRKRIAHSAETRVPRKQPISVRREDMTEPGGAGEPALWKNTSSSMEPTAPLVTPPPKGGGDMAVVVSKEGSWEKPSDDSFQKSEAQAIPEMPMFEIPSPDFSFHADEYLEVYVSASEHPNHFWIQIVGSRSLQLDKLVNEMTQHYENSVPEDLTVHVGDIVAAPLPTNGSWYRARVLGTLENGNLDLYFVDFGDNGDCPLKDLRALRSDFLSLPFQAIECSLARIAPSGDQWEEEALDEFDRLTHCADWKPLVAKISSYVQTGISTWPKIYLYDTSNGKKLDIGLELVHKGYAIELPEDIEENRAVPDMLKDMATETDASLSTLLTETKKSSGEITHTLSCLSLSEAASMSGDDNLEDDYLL
# T5: TOM1L2 1-153 VHS (domain begin residue: 1, domain end residue: 153), Q6ZVM7
# T5 chain: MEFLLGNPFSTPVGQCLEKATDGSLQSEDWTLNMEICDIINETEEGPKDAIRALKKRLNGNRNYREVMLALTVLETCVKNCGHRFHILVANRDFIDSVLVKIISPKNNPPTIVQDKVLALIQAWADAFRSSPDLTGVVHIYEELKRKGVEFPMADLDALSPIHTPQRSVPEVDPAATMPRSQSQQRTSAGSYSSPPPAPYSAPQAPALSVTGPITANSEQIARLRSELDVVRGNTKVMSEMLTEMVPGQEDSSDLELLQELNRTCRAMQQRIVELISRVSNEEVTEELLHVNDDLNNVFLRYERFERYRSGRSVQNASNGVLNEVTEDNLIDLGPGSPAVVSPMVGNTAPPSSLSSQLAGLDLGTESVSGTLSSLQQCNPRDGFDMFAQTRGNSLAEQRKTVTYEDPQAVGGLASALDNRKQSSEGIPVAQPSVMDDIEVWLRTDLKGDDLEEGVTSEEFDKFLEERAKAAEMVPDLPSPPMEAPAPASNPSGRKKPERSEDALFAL
# T6: TCEA2 231-299 TFIIS_C (domain begin residue: 231, domain end residue: 299), Q15560
# T6 chain: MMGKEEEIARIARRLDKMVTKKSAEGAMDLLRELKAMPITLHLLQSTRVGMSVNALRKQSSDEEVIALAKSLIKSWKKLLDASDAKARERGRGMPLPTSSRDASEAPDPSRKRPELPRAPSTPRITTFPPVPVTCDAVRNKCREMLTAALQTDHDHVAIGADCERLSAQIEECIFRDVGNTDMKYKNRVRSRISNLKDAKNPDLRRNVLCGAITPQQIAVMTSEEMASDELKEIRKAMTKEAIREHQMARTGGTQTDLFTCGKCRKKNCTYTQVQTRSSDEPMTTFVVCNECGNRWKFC
# T7: TRIM11 268-461 SPRY (domain begin residue: 268, domain end residue: 461), Q96F44
# T7 chain: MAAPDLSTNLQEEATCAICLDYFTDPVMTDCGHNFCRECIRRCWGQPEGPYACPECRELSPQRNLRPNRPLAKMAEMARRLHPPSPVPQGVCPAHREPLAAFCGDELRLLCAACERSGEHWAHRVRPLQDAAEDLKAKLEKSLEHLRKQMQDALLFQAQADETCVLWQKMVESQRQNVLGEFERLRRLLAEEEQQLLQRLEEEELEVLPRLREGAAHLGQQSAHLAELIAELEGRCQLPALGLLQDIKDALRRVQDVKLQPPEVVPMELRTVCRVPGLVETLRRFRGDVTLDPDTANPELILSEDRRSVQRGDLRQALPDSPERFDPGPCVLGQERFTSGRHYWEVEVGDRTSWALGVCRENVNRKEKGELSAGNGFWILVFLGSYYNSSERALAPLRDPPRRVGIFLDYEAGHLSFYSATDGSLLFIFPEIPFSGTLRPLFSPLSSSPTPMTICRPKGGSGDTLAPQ
# Columns and labels:
# Test in all cases: phage ELISA signal ratio (GST-PRM binding over GST background); higher = stronger binding of peptide-phage to the PRM
# [1] = biological target: T1, TERF1 58-268 TRF (domain begin residue: …
# How it was run: (§1)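 An M13 phage library with randomized hexadecapeptides on the gene-8 major coat protein, each peptide lacking cysteine and flanked by glycine, was selected for five rounds against human peptide recognition domains fused to the C-terminus of glutathione S-transferase (GST) and expressed in 96-well plates. Approximately 48 clones from rounds 4 and 5 went to phage ELISA. The reported value is the ELISA signal on the GST-domain fusion over the signal on GST alone, and positive clones were sequenced.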
# [2] = biological target: T2, TDRD1 261-449 TUDOR (domain begin …
# How it was run: as §1
# [3] = biological target: T3, TOM1L1 1-150 VHS (domain begin residue: …
# How it was run: as §1
# [4] = biological target: T4, TDRKH 290-430 TUDOR+SNase (domain begin …
# How it was run: as §1
# [5] = biological target: T5, TOM1L2 1-153 VHS (domain begin residue: …
# How it was run: as §1
# [6] = biological target: TLN2 312-417 IRS (domain begin residue: 312, domain end residue: 417), Q9Y4G6
# How it was run: as §1
# [7] = biological target: T6, TCEA2 231-299 TFIIS_C (domain begin …
# How it was run: as §1
# [8] = biological target: T7, TRIM11 268-461 SPRY (domain begin …
# How it was run: as §1
# [9] = biological target: TLN1 309-401 IRS (domain begin residue: 309, domain end residue: 401), Q9Y490
# TLN1 309-401 IRS (domain begin residue: 309, domain end residue: 401), Q9Y490, sequence (Q9Y490 whole entry): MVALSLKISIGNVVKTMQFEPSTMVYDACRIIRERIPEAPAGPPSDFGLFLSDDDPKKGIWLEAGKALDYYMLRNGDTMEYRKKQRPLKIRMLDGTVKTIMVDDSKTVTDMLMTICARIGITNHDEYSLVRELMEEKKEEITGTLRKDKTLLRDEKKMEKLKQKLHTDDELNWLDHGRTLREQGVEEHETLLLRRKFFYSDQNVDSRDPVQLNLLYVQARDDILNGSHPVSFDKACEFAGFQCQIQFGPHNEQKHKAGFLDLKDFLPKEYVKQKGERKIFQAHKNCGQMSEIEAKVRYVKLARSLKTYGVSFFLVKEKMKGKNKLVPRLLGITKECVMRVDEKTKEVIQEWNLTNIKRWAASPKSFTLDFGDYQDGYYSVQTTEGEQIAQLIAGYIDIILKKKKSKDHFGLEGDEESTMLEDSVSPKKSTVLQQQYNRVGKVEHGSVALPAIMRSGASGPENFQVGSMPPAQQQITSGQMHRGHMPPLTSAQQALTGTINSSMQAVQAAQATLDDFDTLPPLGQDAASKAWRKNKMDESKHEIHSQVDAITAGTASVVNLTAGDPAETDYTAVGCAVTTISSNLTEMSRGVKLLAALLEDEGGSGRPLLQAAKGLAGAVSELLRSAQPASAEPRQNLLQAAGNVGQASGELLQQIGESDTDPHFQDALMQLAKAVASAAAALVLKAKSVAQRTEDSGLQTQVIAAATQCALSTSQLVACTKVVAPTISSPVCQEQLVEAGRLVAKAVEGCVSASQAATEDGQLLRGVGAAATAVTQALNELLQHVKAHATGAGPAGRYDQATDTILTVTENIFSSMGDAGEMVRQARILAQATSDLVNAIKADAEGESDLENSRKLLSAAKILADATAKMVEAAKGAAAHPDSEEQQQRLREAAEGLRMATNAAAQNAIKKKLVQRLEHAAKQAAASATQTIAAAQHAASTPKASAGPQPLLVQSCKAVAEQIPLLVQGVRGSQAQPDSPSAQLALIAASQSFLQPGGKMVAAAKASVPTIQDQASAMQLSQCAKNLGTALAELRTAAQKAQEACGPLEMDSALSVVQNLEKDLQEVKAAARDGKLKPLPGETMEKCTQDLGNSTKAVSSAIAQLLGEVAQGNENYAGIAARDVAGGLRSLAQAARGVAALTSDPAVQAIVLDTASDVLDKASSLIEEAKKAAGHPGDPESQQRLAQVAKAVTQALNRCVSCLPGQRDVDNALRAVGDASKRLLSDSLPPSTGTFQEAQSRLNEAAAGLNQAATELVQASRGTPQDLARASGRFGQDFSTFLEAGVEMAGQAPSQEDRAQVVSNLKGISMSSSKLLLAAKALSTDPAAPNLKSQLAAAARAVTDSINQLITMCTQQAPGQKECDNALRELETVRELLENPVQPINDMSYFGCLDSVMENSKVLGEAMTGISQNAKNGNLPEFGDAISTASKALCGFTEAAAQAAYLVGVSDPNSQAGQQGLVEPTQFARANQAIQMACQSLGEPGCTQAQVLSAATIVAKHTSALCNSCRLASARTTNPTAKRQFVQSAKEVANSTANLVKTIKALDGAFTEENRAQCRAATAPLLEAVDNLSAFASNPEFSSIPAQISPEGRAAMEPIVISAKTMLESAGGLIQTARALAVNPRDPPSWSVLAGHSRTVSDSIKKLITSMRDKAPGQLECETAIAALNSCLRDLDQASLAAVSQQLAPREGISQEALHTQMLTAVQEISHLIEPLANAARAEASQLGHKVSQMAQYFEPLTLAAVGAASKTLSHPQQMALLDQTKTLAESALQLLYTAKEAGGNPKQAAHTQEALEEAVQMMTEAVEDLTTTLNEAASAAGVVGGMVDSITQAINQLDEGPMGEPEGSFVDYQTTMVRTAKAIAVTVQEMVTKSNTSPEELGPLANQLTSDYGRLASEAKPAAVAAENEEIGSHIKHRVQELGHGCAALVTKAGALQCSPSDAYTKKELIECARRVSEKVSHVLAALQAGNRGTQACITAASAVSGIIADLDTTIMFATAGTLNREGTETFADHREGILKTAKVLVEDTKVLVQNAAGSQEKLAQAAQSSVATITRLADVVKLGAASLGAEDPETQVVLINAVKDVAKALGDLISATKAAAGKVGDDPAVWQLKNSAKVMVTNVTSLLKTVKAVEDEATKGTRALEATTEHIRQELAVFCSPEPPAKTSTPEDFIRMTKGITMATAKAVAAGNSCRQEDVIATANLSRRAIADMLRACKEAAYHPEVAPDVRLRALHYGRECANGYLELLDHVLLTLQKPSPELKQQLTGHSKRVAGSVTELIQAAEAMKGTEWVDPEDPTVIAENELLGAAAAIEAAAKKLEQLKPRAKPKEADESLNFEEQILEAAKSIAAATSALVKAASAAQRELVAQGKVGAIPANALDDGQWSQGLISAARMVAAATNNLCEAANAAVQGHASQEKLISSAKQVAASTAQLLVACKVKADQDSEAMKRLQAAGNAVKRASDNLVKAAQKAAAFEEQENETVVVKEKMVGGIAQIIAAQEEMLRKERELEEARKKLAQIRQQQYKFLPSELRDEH
# How it was run: as §1
# [10] = biological target: TOM1 1-153 VHS (domain begin residue: 1, domain end residue: 153), O60784
# TOM1 1-153 VHS (domain begin residue: 1, domain end residue: 153), O60784, sequence (O60784 whole entry): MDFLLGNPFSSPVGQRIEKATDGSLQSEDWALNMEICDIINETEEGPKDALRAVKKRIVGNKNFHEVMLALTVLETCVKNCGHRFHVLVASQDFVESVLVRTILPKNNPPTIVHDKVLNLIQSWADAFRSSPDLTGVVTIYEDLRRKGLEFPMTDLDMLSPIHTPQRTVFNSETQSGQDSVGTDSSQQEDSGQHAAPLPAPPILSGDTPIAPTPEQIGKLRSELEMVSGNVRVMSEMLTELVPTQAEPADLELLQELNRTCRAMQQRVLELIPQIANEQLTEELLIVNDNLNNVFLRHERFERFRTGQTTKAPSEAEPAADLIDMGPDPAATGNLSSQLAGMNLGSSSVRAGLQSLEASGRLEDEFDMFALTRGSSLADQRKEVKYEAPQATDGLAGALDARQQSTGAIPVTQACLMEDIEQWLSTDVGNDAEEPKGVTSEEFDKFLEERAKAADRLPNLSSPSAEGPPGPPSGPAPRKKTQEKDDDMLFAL
# How it was run: as §1
binder,measurement,setting,value
SFPLEFTTDYMYNLMA,phage ELISA signal ratio,[1],18.2
IWDQWYEWNSEWDRLP,phage ELISA signal ratio,[2],3.57
NNNWWMQWHVEEHEME,phage ELISA signal ratio,[3],4.26
ETDKWVPSYLWWANYS,phage ELISA signal ratio,[3],16.8
WDEEDDHWWEHFFWFQ,phage ELISA signal ratio,[3],12.6
EPGHWMEWIWDTIELE,phage ELISA signal ratio,[2],9.32
HEQNRMDVRNDGRTGF,phage ELISA signal ratio,[4],8
YQDWDWDPEMKRMVVS,phage ELISA signal ratio,[5],4.04
EHSFLFEDWMWEGKDH,phage ELISA signal ratio,[1],5.48
AFENNQQAILQYMMDV,phage ELISA signal ratio,[5],22.7
KWNDDDWWTYFVSQVE,phage ELISA signal ratio,[5],20.3
DDHLWHPSFKWWDEYV,phage ELISA signal ratio,[3],15.8
WDLNAQVEHMWQYGIA,phage ELISA signal ratio,[6],15.9
WAWEDMWFMEQLESTE,phage ELISA signal ratio,[7],3.89
DFTWLHSEKWWPEEWG,phage ELISA signal ratio,[3],14.3
REMLDYYQGVWVPPVS,phage ELISA signal ratio,[4],4.26
GFFQFQALPEWIVYMN,phage ELISA signal ratio,[8],12.6
MPLHEWEAGWPWEVVG,phage ELISA signal ratio,[2],7.35
PNVGEWQYNLSYIWEM,phage ELISA signal ratio,[9],15.5
QNNFIQLQEWHWLEGW,phage ELISA signal ratio,[6],11.2
HELHGHLGPYGYPAGT,phage ELISA signal ratio,[4],7.85
MMFAGLGTPNPYEVTT,phage ELISA signal ratio,[5],16.9
NSWWLDYEERATLHGD,phage ELISA signal ratio,[10],9.5
VSEGQWRPSYLWWTDD,phage ELISA signal ratio,[3],4.64
ADGWGWYENWVWPASM,phage ELISA signal ratio,[3],4.28
EWWLSYDPHWVETISA,phage ELISA signal ratio,[10],5.42
VETQWEQWQEYGLKFS,phage ELISA signal ratio,[9],16.2
MLFDDEAMYNWQWHLM,phage ELISA signal ratio,[1],12.2
TEMWTPAQQALWAYIT,phage ELISA signal ratio,[5],8.79
